# According to PubChem BioAssay:
# Where “and” joins values, the source holds several entries; their conditions need not be identical. Equal entries are not always repeated. Results filed as inconclusive are left out. Calls of active or inactive are those of the source.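 How the source made its calls, unless noted: active means normalized viability below 100% at a tested concentration; inactive means the rest.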
# Experiments:
# [1] = viability loss in pontine glioma line – cell-based, SU-DIPG-XXV, MIPE5.0, CellTiter-Glo, qHTS, dose response (AID 1347065; cut-off not given, nearly all actives have AC50 up to about 26 µM;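 further: cells exposed to compound for 48 hours before ATP readout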); conditions: CellTiter-Glo ATP luminescence
# [2] = SU-DIPG-VI glioma cell viability, MIPE4.0 library, CellTiter-Glo luminescence, qHTS (AID 1347066; cut-off not given, nearly all actives have AC50 up to about 30 µM;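 further: cells exposed to compound for 48 hours before readout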); conditions: CellTiter-Glo ATP luminescence
# [3] = JHH-DIPG-1 glioma cell viability, MIPE5.0 library, CellTiter-Glo luminescence, qHTS (AID 1347067; cut-off not given, nearly all actives have AC50 up to about 26 µM;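 further: cells exposed to compound for 48 hours before readout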); conditions: JHH-DIPG-1 glioma viability, CellTiter-Glo ATP luminescence
# [4] = SU-DIPG-XXV glioma cell viability, MIPE5.0 library, qHTS (AID 1347068; cut-off not given, nearly all actives have IC50 up to about 30 µM)
# [5] = survival rescue of mitochondrial mutant cells in low glucose, primary screen, MELAS cybrids, Rieske KO mouse fibroblasts, CellTiter-Glo (AID 1508586;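 active means mean z-score across replicates of 1.96 or higher in either the MELAS or the Rieske mutant cell line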;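 further: z relative to plate mean and SD of compound and empty wells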)
# [6] = target: NAD(+) hydrolase SARM1 (Homo sapiens) (UniProt Q6SZW1); test: SARM1 TIR NADase inhibitors, cell lysate, NAD-Glo luminescence (AID 1508614;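 active means compound whose remaining NAD level is above about 45 nM, limit read from the data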); conditions: SAM-TIR HEK293T lysate NADase, at 1 µM, stronger effect = higher value
# [7] = target: Mitogen-activated protein kinase 7 (Homo sapiens) (UniProt Q13164); test: ERK5 transactivation activators in reporter cells, primary screen, cell-based, HTS (AID 1508626;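 active means luciferase signal above three times the same-plate solvent-only control wells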;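 further: luciferase driven by Gal4-ERK5 fusion binding five Gal4 sites before minimal TATA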); conditions: HeLa Gal4-ERK5 transactivation, 18 h, at 5 µM, stronger effect = higher value
# [8] = viability rescue of complex I mutant cybrids, primary screen, cell-based, galactose medium, ATP luminescence (AID 1645843;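 active means z-score of at least 1.8 in each of two replicates, scored against plate mean and spread of sample wells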;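 further: positive z means more ATP and so rescue of galactose-driven cybrid death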); conditions: complex I mutant cybrid cells, 72 h, stronger effect = higher value
# [9] = modifiers of HSF1 nuclear foci, imaging, Selleck Cancer Library (AID 1347162; in the data active means plate-normalised HSF1 focus index below about 0.46); conditions: human cells, at 10 µM; SSMD: measured here: HSF1 foci SSMD mean; cell count: measured here: cell number; plate-normalised HSF1 focus index: stronger effect = lower value
# [10] = ovarian cancer cell viability with rucaparib, profiling panel, oncology-focused library, rucaparib conditional (AID 1508598); conditions: patient-derived ovarian cancer cells, CellTiter-Glo viability, 144 h, stronger effect = lower value
# [11] = LFS_MB_P medulloblastoma growth inhibition, cell-based, chromothripsis tumors, cisplatin or BGB combos (AID 1671449; in the data active means inhibition above about 80%;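 further: cells exposed for 96 hours; 0% = vehicle DMSO and 100% = killing by high DMSO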); conditions: LFS_MB_P medulloblastoma cells
# [12] = HDN33 neuroblastoma growth inhibition, cell-based, chromothripsis tumors, cisplatin or BGB combos (AID 1671450; in the data active means inhibition above about 80%;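 further: cells exposed to compound for four days; 0% = vehicle DMSO and 100% = cell killing by high DMSO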); conditions: HDN33 neuroblastoma cells, stronger effect = higher value
# [13] = ICB984 medulloblastoma cell growth inhibition, synergistic combos for chromothripsis tumors, cisplatin or BGB combos (AID 1671451; call rule not given here;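 further: cells exposed for 96 hours before readout; 0% = vehicle DMSO and 100% = killing by high DMSO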); conditions: ICB984 medulloblastoma cells, drug combinations, stronger effect = higher value
# [14] = LFS_MB_1R medulloblastoma cell growth inhibition, synergistic combos for chromothripsis tumors, cisplatin or BGB combos (AID 1671452; in the data active means inhibition above about 80%;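 further: cells exposed for 96 hours before readout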); conditions: LFS_MB_1R medulloblastoma cells, stronger effect = higher value
# [15] = HTB85 osteosarcoma cell growth inhibition, synergistic combos for chromothripsis tumors, BGB or cisplatin IC20 combos (AID 1671453; in the data active means inhibition above about 80%;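 further: cells exposed for 96 hours before readout; 0% = vehicle DMSO and 100% = high DMSO killing control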); conditions: HTB85 osteosarcoma cells, drug combinations, stronger effect = higher value
# [16] = CRL2098 osteosarcoma cell growth inhibition, synergistic combos for chromothripsis tumors, BGB or cisplatin IC20 combos (AID 1671454; in the data active means inhibition above about 80%;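 further: cells exposed for 96 h before readout; 0% = vehicle DMSO and 100% = killing by high DMSO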); conditions: CRL2098 osteosarcoma cells, drug combinations, stronger effect = higher value
# [17] = HD-MB03 medulloblastoma cell growth inhibition, synergistic combos for chromothripsis tumors, BGB or cisplatin IC20 combos (AID 1671455; in the data active means inhibition above about 83%;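 further: 0% = vehicle DMSO and 100% = high DMSO as cytotoxic control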); conditions: HD-MB03 medulloblastoma cells, stronger effect = higher value
# [18] = MELAS cybrid survival, CellTiter-Glo 48 h, stronger effect = higher value
# [19] = Rieske KO mouse fibroblast survival, CellTiter-Glo 72 h
# [20] = measured here: combination with BGB IC40, at 0.05 µM
# Chain of NAD(+) hydrolase SARM1 (Homo sapiens) (Q6SZW1 whole entry, looked up, the tested form may be a part): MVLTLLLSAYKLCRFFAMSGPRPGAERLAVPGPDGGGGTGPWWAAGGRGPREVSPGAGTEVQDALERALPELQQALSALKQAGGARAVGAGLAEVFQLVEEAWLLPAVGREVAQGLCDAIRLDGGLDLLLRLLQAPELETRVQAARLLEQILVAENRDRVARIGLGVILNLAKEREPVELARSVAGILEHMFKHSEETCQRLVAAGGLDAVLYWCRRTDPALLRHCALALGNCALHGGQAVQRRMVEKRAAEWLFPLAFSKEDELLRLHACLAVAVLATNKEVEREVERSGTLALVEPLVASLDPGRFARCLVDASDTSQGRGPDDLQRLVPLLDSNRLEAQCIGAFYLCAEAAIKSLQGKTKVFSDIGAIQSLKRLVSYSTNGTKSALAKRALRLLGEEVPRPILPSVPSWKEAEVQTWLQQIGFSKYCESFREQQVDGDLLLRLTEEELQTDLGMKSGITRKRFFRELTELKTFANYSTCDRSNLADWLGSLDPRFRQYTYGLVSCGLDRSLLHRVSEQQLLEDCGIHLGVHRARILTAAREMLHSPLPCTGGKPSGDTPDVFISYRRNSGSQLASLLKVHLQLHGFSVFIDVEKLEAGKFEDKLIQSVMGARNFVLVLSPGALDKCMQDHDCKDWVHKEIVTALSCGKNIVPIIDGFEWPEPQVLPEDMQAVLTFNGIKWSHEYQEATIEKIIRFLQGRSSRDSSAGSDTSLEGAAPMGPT
# Chain of Mitogen-activated protein kinase 7 (Homo sapiens) (Q13164 whole entry, looked up, the tested form may be a part): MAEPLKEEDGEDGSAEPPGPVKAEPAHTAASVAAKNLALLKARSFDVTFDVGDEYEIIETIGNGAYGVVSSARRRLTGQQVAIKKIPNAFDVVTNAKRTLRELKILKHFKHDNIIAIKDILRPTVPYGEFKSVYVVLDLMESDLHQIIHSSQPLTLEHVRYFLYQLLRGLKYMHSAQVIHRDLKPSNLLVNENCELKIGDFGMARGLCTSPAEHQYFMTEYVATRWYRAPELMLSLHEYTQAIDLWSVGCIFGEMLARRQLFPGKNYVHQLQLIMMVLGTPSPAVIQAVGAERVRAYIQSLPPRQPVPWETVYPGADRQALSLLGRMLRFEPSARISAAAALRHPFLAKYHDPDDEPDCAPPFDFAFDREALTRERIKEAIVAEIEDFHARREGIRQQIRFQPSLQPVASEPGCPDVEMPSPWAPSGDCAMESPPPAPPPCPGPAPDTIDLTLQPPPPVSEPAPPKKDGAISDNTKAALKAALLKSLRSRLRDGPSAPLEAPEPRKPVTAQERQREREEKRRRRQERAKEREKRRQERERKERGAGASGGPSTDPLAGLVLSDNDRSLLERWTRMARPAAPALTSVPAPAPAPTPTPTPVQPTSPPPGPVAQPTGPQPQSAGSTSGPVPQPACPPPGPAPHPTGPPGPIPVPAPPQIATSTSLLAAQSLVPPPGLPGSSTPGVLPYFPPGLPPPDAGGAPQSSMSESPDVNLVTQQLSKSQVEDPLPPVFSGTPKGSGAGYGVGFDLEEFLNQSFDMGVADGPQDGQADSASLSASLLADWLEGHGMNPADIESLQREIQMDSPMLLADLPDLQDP
structure (smiles),measurement,setting,value
CN1C(C(=O)Nc2ccccn2)=C(O)c2sccc2S1(=O)=O,outcome,[1],inactive
same,outcome,[2],inactive
same,outcome,[3],inactive
same,outcome,[4],inactive
same,z-score,[5]; [18],-0.378 (inactive) and 0.116 (inactive) and -0.742 (inactive)
same,z-score,[5]; [19],0.123 and -0.0171 and -1.25
same,remaining NAD,[6],10 nM (inactive)
same,luciferase signal,[7],180 AU (inactive)
same,z-score,[8],-0.07 (inactive)
CCCc1nc(C)c2c(=O)[nH]c(-c3cc(S(=O)(=O)N4CCN(CC)CC4)ccc3OCC)nn12,outcome,[1],inactive
same,AC50,[2],8.33 µM (active)
same,outcome,[3],inactive
same,outcome,[4],inactive
same,z-score,[5]; [18],-0.282 (inactive) and 1.61 (inactive) and 1.47 (inactive)
same,z-score,[5]; [19],-1.38 and 1.33 and 1.06
same,remaining NAD,[6],18 nM (inactive)
same,luciferase signal,[7],60 AU (inactive)
same,z-score,[8],0.68 (inactive) and 0.485 (inactive)
Cn1nnc2c(C(N)=O)ncn2c1=O,outcome,[1],inactive
same,outcome,[2],inactive
same,outcome,[3],inactive
same,outcome,[4],inactive
same,SSMD,[9],1.56
same,cell count,[9],7070
same,plate-normalised HSF1 focus index,[9],1.09 (inactive)
same,z-score,[5]; [18],-0.452 (inactive) and 0.68 (inactive) and -0.709 (inactive)
same,z-score,[5]; [19],0.371 and -0.0371 and -0.913
same,viability,"[10]; at 0.000305 µM, OCI-C5x cells, with rucaparib 10 µM, 100% = cells with rucaparib alone",103% (inactive)
same,viability,"[10]; at 0.000305 µM, OCI-C5x cells, without rucaparib",108% (inactive)
same,viability,"[10]; at 0.000305 µM, OCI-P5x cells, with rucaparib 20 µM, 100% = cells with rucaparib alone",91% (active)
same,viability,"[10]; at 0.000305 µM, OCI-P5x cells, without rucaparib",88.3% (active)
same,viability,"[10]; at 0.00122 µM, OCI-C5x cells, with rucaparib 10 µM, 100% = cells with rucaparib alone",103% (inactive)
same,viability,"[10]; at 0.00122 µM, OCI-C5x cells, without rucaparib",109% (inactive)
same,viability,"[10]; at 0.00122 µM, OCI-P5x cells, with rucaparib 20 µM, 100% = cells with rucaparib alone",108% (inactive)
same,viability,"[10]; at 0.00122 µM, OCI-P5x cells, without rucaparib",98.5% (active)
same,viability,"[10]; at 0.00488 µM, OCI-C5x cells, with rucaparib 10 µM, 100% = cells with rucaparib alone",113% (inactive)
same,viability,"[10]; at 0.00488 µM, OCI-C5x cells, without rucaparib",110% (inactive)
same,viability,"[10]; at 0.00488 µM, OCI-P5x cells, with rucaparib 20 µM, 100% = cells with rucaparib alone",110% (inactive)
same,viability,"[10]; at 0.00488 µM, OCI-P5x cells, without rucaparib",101% (inactive)
same,viability,"[10]; at 0.0195 µM, OCI-C5x cells, with rucaparib 10 µM, 100% = cells with rucaparib alone",118% (inactive)
same,viability,"[10]; at 0.0195 µM, OCI-C5x cells, without rucaparib",108% (inactive)
same,viability,"[10]; at 0.0195 µM, OCI-P5x cells, with rucaparib 20 µM, 100% = cells with rucaparib alone",106% (inactive)
same,viability,"[10]; at 0.0195 µM, OCI-P5x cells, without rucaparib",106% (inactive)
same,viability,"[10]; at 0.0781 µM, OCI-C5x cells, with rucaparib 10 µM, 100% = cells with rucaparib alone",102% (inactive)
same,viability,"[10]; at 0.0781 µM, OCI-C5x cells, without rucaparib",101% (inactive)
same,viability,"[10]; at 0.0781 µM, OCI-P5x cells, with rucaparib 20 µM, 100% = cells with rucaparib alone",112% (inactive)
same,viability,"[10]; at 0.0781 µM, OCI-P5x cells, without rucaparib",104% (inactive)
same,viability,"[10]; at 0.313 µM, OCI-C5x cells, with rucaparib 10 µM, 100% = cells with rucaparib alone",101% (inactive)
same,viability,"[10]; at 0.313 µM, OCI-C5x cells, without rucaparib",104% (inactive)
same,viability,"[10]; at 0.313 µM, OCI-P5x cells, with rucaparib 20 µM, 100% = cells with rucaparib alone",111% (inactive)
same,viability,"[10]; at 0.313 µM, OCI-P5x cells, without rucaparib",109% (inactive)
same,viability,"[10]; at 1.25 µM, OCI-C5x cells, with rucaparib 10 µM, 100% = cells with rucaparib alone",108% (inactive)
same,viability,"[10]; at 1.25 µM, OCI-C5x cells, without rucaparib",90.4% (active)
same,viability,"[10]; at 1.25 µM, OCI-P5x cells, with rucaparib 20 µM, 100% = cells with rucaparib alone",106% (inactive)
same,viability,"[10]; at 1.25 µM, OCI-P5x cells, without rucaparib",110% (inactive)
same,viability,"[10]; at 5 µM, OCI-C5x cells, with rucaparib 10 µM, 100% = cells with rucaparib alone",96.4% (active)
same,viability,"[10]; at 5 µM, OCI-C5x cells, without rucaparib",92.7% (active)
same,viability,"[10]; at 5 µM, OCI-P5x cells, with rucaparib 20 µM, 100% = cells with rucaparib alone",95.5% (active)
same,viability,"[10]; at 5 µM, OCI-P5x cells, without rucaparib",114% (inactive)
same,remaining NAD,[6],10 nM (inactive)
same,z-score,[8],-0.305 (inactive) and -0.09 (inactive) and 0.155 (inactive)
same,inhibition,"[11]; at 0.5 µM, stronger effect = higher value",-17.4% (inactive) and 18.8% (inactive)
same,inhibition,"[11]; measured here: combination with BGB IC20, at 0.005 µM",-10.2% and -21.6%
same,inhibition,"[11]; measured here: combination with BGB IC40, at 0.005 µM",14.1% and -10.5%
same,inhibition,[11]; [20],2.17% and -11.4%
same,inhibition,"[11]; measured here: combination with cisplatin, at 0.5 µM, stronger effect = higher value",-29.5% and 9.38%
same,inhibition,"[11]; measured here: combination with cisplatin, at 5 µM, stronger effect = higher value",-24.1% and -22.5%
same,inhibition,"[12]; BGB combo, at 5 µM",22.2% and -9.06%
same,inhibition,[12]; at 0.5 µM,13.3% (inactive) and -1.85% (inactive)
same,inhibition,"[12]; cisplatin combo, at 5 µM",6.08% and -19.1%
same,inhibition,"[12]; measured here: with BGB IC20 combination, at 0.5 µM",17.6% and 6.04%
same,inhibition,"[12]; measured here: with cisplatin IC20 combination, at 0.5 µM",10.1% and -5.64%
same,inhibition,"[12]; single agent, at 5 µM",14.8% and -8.19%
same,inhibition,"[13]; BGB IC20 combo, at 0.005 µM",-9.22% and 1.55%
same,inhibition,"[13]; BGB IC40 combo, at 0.005 µM",-2.52% and -17.2%
same,inhibition,"[13]; BGB IC40 combo, at 0.05 µM",-13.6% and -3.32%
same,inhibition,[13]; at 0.5 µM,-14.5% (inactive) and -3.73% (inactive)
same,inhibition,"[13]; cisplatin combo, at 0.05 µM",-17.6% and -3.32%
same,inhibition,"[13]; cisplatin combo, at 0.5 µM",-0.899% and 2.38%
same,inhibition,"[13]; cisplatin combo, at 5 µM",-10.6% and -15.5%
same,inhibition,"[13]; measured here: 5 uM single agent, at 5 µM",10.8% and -28.4%
same,inhibition,[14]; at 0.5 µM,-13.9% (inactive) and 3.35% (inactive)
same,inhibition,[14]; [20],-9.42% and 8.49%
same,inhibition,"[14]; measured here: combination with cisplatin, at 0.5 µM",-8.99% and 3.26%
same,inhibition,"[14]; measured here: combination with cisplatin, at 5 µM",-56.8% and -3.5%
same,inhibition,[15]; at 0.5 µM,6.66% (inactive) and -23.3% (inactive)
same,inhibition,"[15]; measured here: with BGB IC20, at 0.5 µM",9.09% and -44.6%
same,inhibition,"[15]; measured here: with BGB IC20, at 5 µM",6.52% and -4.64%
same,inhibition,"[15]; measured here: with cisplatin IC20, at 0.5 µM",-3.99% and -22.6%
same,inhibition,"[15]; measured here: with cisplatin IC20, at 5 µM",-15.9% and 29.4%
same,inhibition,"[15]; single agent, at 5 µM",7.64% and -1.96%
same,inhibition,[16]; at 0.5 µM,-9.21% (inactive) and -17.1% (inactive)
same,inhibition,"[16]; measured here: combination with BGB at IC20, at 0.5 µM",-17.8% and -2.5%
same,inhibition,"[16]; measured here: combination with cisplatin at IC20, at 0.5 µM",7.75% and -28.9%
same,inhibition,[17]; at 0.5 µM,-0.81% (inactive) and -5.74% (inactive)
same,inhibition,"[17]; measured here: combo with BGB at IC20, at 0.5 µM",-12.4% and -6.59%
same,inhibition,"[17]; measured here: combo with cisplatin at IC20, at 0.5 µM",4.26% and -10.3%
